28 molecules from PubChem BioAssay (EPA / NIEHS) can be followed below.

Inconclusive results are not listed. Calls of active or inactive are those of the source. The calls were made as follows: active = hit-call score of the fitted dose curve at least 0.9, where 1 is the maximum; inconclusive = response in the unintended direction; inactive = score below 0.9.

The nature of the test: ATG_Hpa5_TRANS: Attagene TRANS-FACTORIAL HepG2 Assay for human GAL4-Hpa5 Hepatocyte Transcription Factor Basal Promoter (AID 2282975).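 Also: hits are increases in reporter mRNA over DMSO baseline.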 The settings on record: HepG2 Attagene GAL4-Hpa5 transcription reporter. As for the experimental part: ATG_TRANS is a cell-based, multiplexed-readout assay that uses HepG2, a human liver cell line, with measurements taken at 24 hours after chemical dosing in a 24-well plate.ATG_Hpa5_TRANS is one of 30 assay component(s) measured or calculated from the ATG_TRANS assay. It is designed to make measurements of mRNA induction, a form of inducible reporter, as detected with fluorescence intensity signals by Reverse transcription polymerase chain reaction (RT-PCR) and Capillary electrophoresis technology.Data from the assay component ATG_Hpa5_TRANS was analyzed into 1 assay endpoint. This assay endpoint, ATG_Hpa5_TRANS, was analyzed in the positive analysis fitting direction relative to DMSO as the negative control and baseline of activity. Using a type of inducible reporter, measures of mRNA for gain-of-signal activity can be used to understand the background control at the transcription factor-level as they relate to the gene . Furthermore, this assay endpoint can be referred to as a secondary readout, because this assay has produced multiple assay endpoints where this one serves a background control function. To generalize the intended target to other relatable targets, this assay endpoint is annotated to the background measurement intended target family, where the subfamily is internal marker.
Human liver HepG2 cells are transiently transfected with multiple reporter transcription units (MRTUs) in 6-well plates using FuGene 6 reagent (Roche; 3 ml FuGene/1 mg DNA). The MRTU constructs are regulated by a cis-regulating element (promoter). […] A major difference between the CIS and TRANS system is that in CIS activities of endogenous TFs are measured, whereas the TRANS assay evaluates changes in activities of exogenous, chimeric NR-Gal4 proteins. […] At the end of 24 hour incubation, total RNA was isolated using TriZol reagent (Invitrogen). The isolated RNA is then reverse-transcribed using oligo(dT) primer and Mo-MLV reverse transcriptase (Invitrogen) with DNAse I (Ambion) treatment for 30 min. The one-tenth of the produced cDNA was amplified by PCR using Taq DNA polymerase (Invitrogen) and two reporter sequence-specific primers. The PCR products were fluorescently labeled by primer extension with 6-arboxyfluorescein (6-FAM) 5'-labeled reporter sequence-specific primer (2 min at 95 C, 20 s at 68 C and 10 min at 72 C) and these products were digested with 5U of HpaI (New England Biolabs) for 2h at 37 C. The fragments were purified using Qiaquick PCR columns (Qiagen), analyzed on an ABI 3130xL genetic analyzer (Applied Biosystems) with peak positions identified by using a set of X-rhodamine (ROX)-labeled MapMarker1000 molecular weight standards (BioVentures). The raw capillary electrophoresis data was processed using Attagraph software (Attagene).
Take `S=C([S-])NCCNC(=S)[S-].[Mn+2]`: the outcome was inactive.

`CCN(Cc1c(F)cccc1Cl)c1c([N+](=O)[O-])cc(C(F)(F)F)cc1[N+](=O)[O-]`: the call was inactive.

`COC(=O)c1ccc(I)cc1S(=O)(=O)NC(=O)Nc1nc(C)nc(OC)n1`: the result was inactive.

With `COC(=O)c1c(Cl)nn(C)c1S(=O)(=O)NC(=O)Nc1nc(OC)cc(OC)n1`, the molecule was called inactive.

As for `CCOC(=O)COc1cc(-n2ncc(C(F)(F)F)c(C)c2=O)c(F)cc1Cl`, the call was inactive.

For `CCCCOCCOCCOCc1cc2c(cc1CCC)OCO2`, the outcome was inactive.

As for `CCNc1nc(N)nc(Cl)n1`, the outcome was inactive.

Turning to `N#CSCSc1nc2ccccc2s1`, the outcome was inactive.

As for `Oc1ccc(C(c2ccc(O)cc2)C(Cl)(Cl)Cl)cc1`, the molecule was classed as inactive.

`CCCOC(=O)c1ccc(C(=O)OCCC)nc1`: the result was inactive.

Consider `CCOC(=O)C(C)Oc1ccc(Oc2nc3ccc(Cl)cc3o2)cc1` (stereo not drawn), for which the molecule was called inactive.

As for `CCCCCOC(=O)COc1cc(N2C(=O)C3=C(CCCC3)C2=O)c(F)cc1Cl`, the molecule was classed as inactive.

As to `COC(=O)c1cccc(C)c1S(=O)(=O)NC(=O)Nc1nc(OCC(F)(F)F)nc(N(C)C)n1`, the call was inactive.

For the molecule `c1ccc(Nc2ccccc2)cc1`, the call was inactive.

On to `CCCN(CCC)C(=O)SCC`, for which the molecule was called inactive.

As for `CCCCOC(=O)[C@@H](C)Oc1ccc(Oc2ccc(C(F)(F)F)cn2)cc1`, the outcome was inactive.

On to `S=C(S)NCCNC(=S)S.[Mn+2].[S-]C([S-])=NCCN=C([S-])[S-].[Zn+2]`, for which the result was inactive.

Regarding `CCSC(=O)N(CC(C)C)CC(C)C`, the outcome was inactive.

As to `CCCN(CCC)c1c([N+](=O)[O-])cc(C(F)(F)F)c(N)c1[N+](=O)[O-]`, the molecule was called inactive.

Regarding `COC(=O)CSc1cc(N=c2sc(=O)n3n2CCCC3)c(F)cc1Cl`, the outcome was inactive.

`CCOC(=O)NCCOc1ccc(Oc2ccccc2)cc1`: the result was inactive.

Consider `OB(O)O`, for which the molecule was called inactive.

With `CCOC(=O)[C@H](C)Oc1ccc(Oc2nc3ccc(Cl)cc3o2)cc1`, the result was inactive.

`CN(C)C(=O)Nc1ccc(Cl)c(Cl)c1`: the result was inactive.

Turning to `COCCO`, the call was inactive.

As to `CCCCOC(=O)C(C)Oc1ccc(Oc2ccc(C(F)(F)F)cn2)cc1` (stereo not drawn), the outcome was inactive.

`CCN(CC)C(=O)c1cccc(C)c1`: the outcome was inactive.

In the case of `CCCCC(CC)COC(=O)c1ccccc1C(=O)O` (stereo not drawn), the outcome was inactive.
